# High-throughput results: PubChem, National Center for Advancing Translational Sciences (NCATS)
# Sfp PPTase inh: inhibitors of Bacillus subtilis Sfp phosphopantetheinyl transferase; Q9F4F7; Biochemical Sfp PPTase activity, qHTS; Potency, µM, most hits filed as inhibitors; hit rate 3.5% among 310,000; AID 1490;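 further: the enzyme is Sfp with the accession as filed and its product quenches rhodamine fluorescence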
#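 Step 1, compound plus 15 nM Sfp-PPTase, 15 min, room temperature. Step 2, add rhodamine-CoA (5 uM) and BHQ-2-YbbR (12.5 uM). Step 3, read 525/598 nm fluorescence at 0 and 30 min.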
# BAZ2B block: BAZ2B (human) inhibition; Q9UIF8; AlphaScreen BAZ2B-H3K14Ac peptide displacement; Potency, µM (top dose mostly 114 µM), most hits filed as inhibitors; hit rate 4.4% among 360,000; AID 504333; further: nearly all actives have a fitted effect of over 60% in size
#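 AlphaScreen displacement: compounds (up to 110uM) incubated 30 min at room temperature with a preformed 50 nM BAZ2B/50 nM biotinylated H3K14Ac peptide complex in PBS pH 7.4 with Tween-20. Donor and acceptor beads at 10 ug/mL final added, 20 min light-protected before reading.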
# PLK1 PBD inh: blocks phosphopeptide binding to human PLK1 polo-box domain; Potency, µM, usual class: inhibitors; Plk1 PBD binding of FITC phosphopeptide, fluorescence polarization; AID 720504; P53350; hit rate 2.8% among 360,000; further: series mostly up to about 57 µM; nearly all actives have a fitted effect of over 65% in size
# Target sequence (P53350 whole entry, looked up, the tested form may be a part): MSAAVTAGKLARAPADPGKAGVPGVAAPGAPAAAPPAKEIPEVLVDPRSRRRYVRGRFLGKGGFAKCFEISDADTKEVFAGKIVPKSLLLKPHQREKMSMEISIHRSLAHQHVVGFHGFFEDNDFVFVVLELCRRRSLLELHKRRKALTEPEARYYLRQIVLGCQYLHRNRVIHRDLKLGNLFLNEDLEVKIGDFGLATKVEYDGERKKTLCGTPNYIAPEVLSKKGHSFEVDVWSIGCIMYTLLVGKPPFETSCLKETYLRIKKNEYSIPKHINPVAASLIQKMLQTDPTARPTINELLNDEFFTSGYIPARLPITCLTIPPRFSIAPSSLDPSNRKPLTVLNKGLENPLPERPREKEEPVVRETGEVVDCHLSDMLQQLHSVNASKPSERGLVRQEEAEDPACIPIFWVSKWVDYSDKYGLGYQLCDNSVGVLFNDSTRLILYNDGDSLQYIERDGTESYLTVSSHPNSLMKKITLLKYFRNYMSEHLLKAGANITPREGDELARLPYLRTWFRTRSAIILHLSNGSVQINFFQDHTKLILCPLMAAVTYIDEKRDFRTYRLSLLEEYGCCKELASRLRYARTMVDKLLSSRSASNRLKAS
# HP1b binding inh: blocks HP1-beta chromodomain binding to methylated histone tails; P83916; AlphaScreen HP1-beta / biotin-H3K9me3 peptide binding; Potency, µM (series often up to 114 µM), most hits filed as inhibitors; hit rate 0.56% among 390,000; further: nearly all actives have a fitted effect of over 70% in size
#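 HP1-beta protein (50 nM final) preincubated 30 min at room temperature with biotinylated H3(1-18)K9me3 peptide (50 nM) in PBS pH 7.4, 0.01% Tween-20, then compound added for 30 min. AlphaScreen streptavidin donor/nickel chelate acceptor beads (10 ug/mL final), 30 min dark, luminescence read.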
# G9a block: blocks human histone lysine methyltransferase G9a | G9a H3K9 monomethylation, AlphaScreen, 2 h | Potency, µM (series often up to 102 µM), actives largely listed as inhibitors | hit rate 8.8% among 350,000 | AID 504332; further: nearly all actives have a fitted effect of over 75% in size
#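 Step 1: enzyme (final 20 nM) with compound, 15 min RT. Step 2: substrate peptide 500 nM and SAM 20 uM, 2 h RT. Step 3: anti-H3K9me1 antibody and AlphaScreen beads, 10 min, then plate read.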
# JMJD2A Tudor: inhibitors of human JMJD2A Tudor domain | AID 504339 | Potency, µM (top dose mostly 114 µM), actives largely listed as inhibitors | hit rate 4.4% among 390,000 | O75164 | AlphaScreen JMJD2A-Tudor / H3K4me3 peptide binding; further: nearly all actives have a fitted effect of over 50% in size
# Hits are given with their value; 0 = inactive; ? = inconclusive; - = no result shown; ! = a repeat was not active; [ ] = dose if it differs, or a comment. Sampled rows, rich in hits. Any-hit rate of the full collection: about 12%. The call rests on the fitted dose curve; in most records, active means well fitted curve in the direction sought with a large enough effect; inconclusive means small, poorly fitted or top-dose-only effect, or another doubt; inactive means no such curve, though single readings can be large; an effect the other way counts as inactive or inconclusive.
SMILES,Sfp PPTase inh,BAZ2B block,PLK1 PBD inh,HP1b binding inh,G9a block,JMJD2A Tudor
CC(C)(C)Cc1nnc(NC(=O)Cc2ccc([N+](=O)[O-])cc2)s1,40µM,0,5.3µM,?,10µM,?
Cc1ccc(C)c(OCCOCCN2CC(C)OC(C)C2)c1C (centres undefined),?,25µM,0,?,13µM,1µM
CCN(c1ccccc1)S(=O)(=O)c1ccc(OC)c(NC(=O)CCc2nc3ccccc3c(=O)[nH]2)c1,-,0,0,0,45µM,0
O=C(Nc1ccc(Cl)cc1)N1CCC(CN2CCCCCC2)CC1,-,0,-,0,0,0
COc1ccc(-c2ccnc3c2c(=O)n(C)c(=O)n3C)cc1OC,-,0,-,0,0,0
O=c1c2ccccc2nc(N/N=C/c2c(O)ccc3ccccc23)n1O,40µM,28µM,30µM,0,?,50µM
Cc1sc2nc(CSc3ccc([N+](=O)[O-])c(C(F)(F)F)c3)[nH]c(=O)c2c1C,56µM,0,0,0,?,0
N=C1/C(=C\c2ccc(Br)o2)C(=O)N=C2SC(CC(=O)N3CCCCC3)=NN12,0,?,0,0,44.7µM,0
O=C(C1CCCCC1)N1CCC2CC1c1cc(Cl)ccc12 (centres undefined),-,-,0,0,-,0
CCOC(=O)c1ccc(Nc2ccc(-c3ccc(OC)c(OC)c3)nn2)cc1,0,-,0,0,?,63µM
N#CC1=C(N)n2c(s/c(=C\c3cccs3)c2=O)=C(C#N)C1c1cccs1 (centres undefined),45µM,0,0,0,35µM,0
O=S(=O)(c1ccc(Cl)s1)N1CCN(C/C=C/c2ccccc2)CC1,0,?,0,?,14µM,1µM
CCOc1ccc(C=C2SC(=O)N(CCN)C2=O)cc1,0,-,-,-,-,-
CN(C)CCN1CCc2ccccc21,0,?,0,0,?,0
Cc1ccc(S(=O)(=O)N2CCN(C(=O)CSc3nnc(C)c(=O)[nH]3)CC2)cc1,0,0,0,0,56µM,0
CCCCCCN1C[C@H](n2cc(C3CC3)nn2)[C@@H](O)C[C@@H]1c1ccccc1,-,-,0,-,-,-
Cc1ccc(C(=O)NC2CCN(CCCC(=O)c3ccc(F)cc3)CC2)cc1,0,?,0,0,0,0
O=C(/C=C/c1ccccc1)Nc1sc2c(c1C(=O)O)CCC2,0,0,0,0,50.1µM,0
CCc1cccc(OCCn2ccnc2)c1,0,50.1µM,0,?,8.91µM,11.2µM
c1ccc2c(CSCCc3ccncc3)cccc2c1,50µM,0,0,0,0,0
Cc1ccc(/C=N/N2CCN(Cc3ccccc3)CC2)o1,0,?,0,0,20µM,0
COC(=O)C1=C(C)N(Cc2ccccc2)C(=NCC2CC2)N[C@H]1c1ccccc1,0,0,0,0,0[12.7 µM],?
COC(=O)c1c(C)nc(C)c(C(=O)OC)c1-c1ccccc1[N+](=O)[O-],0,-,-,-,-,-
COCCCNC(=O)CSc1nc2cc3c(cc2c(=O)n1CCCC(=O)NCc1ccc2c(c1)OCO2)OCO3,-,0,-,0,0,0
COc1ccc(CCN2CC(C(=O)NCCc3ccc(C)cc3)CC2=O)cc1OC (centres undefined),0,56.2µM!,0,0,0,0
SMILES,Sfp PPTase inh,BAZ2B block,PLK1 PBD inh,HP1b binding inh,G9a block,JMJD2A Tudor
Cc1ccc(-n2c(=S)[nH]c3sc4c(c3c2=O)CCC4)cc1,0,0,23.8µM,0,44.7µM,0
COC(=O)c1[nH]c2ccc(Cl)cc2c1NC(=O)c1ccccc1[N+](=O)[O-],0,0,0,0,0,0
Nc1sc(Cc2ccccc2)cc1C(=O)NC1CCCCC1,-,-,27µM,-,-,-
CCNS(=O)(=O)c1ccc(CCC(=O)N2CCCC2)cc1,0,0,0,0,0,0
O=C(O)CCCCCN1C(=O)/C(=C/c2cn(-c3ccccc3)nc2-c2cccs2)SC1=S,-,-,27µM,?,-,32µM
COc1ccc(C(=O)NNC(=S)NC(=O)c2ccc(OC)cc2)cc1,0,0,0,0,-,0
COc1ccc2c(c1)Cc1sc(NC(=O)c3cccnc3)nc1-2,0,0,0,0,45µM,0[11.4 µM]
NC(=O)c1ccc(NC(=O)CN2CCN(S(=O)(=O)c3ccc4c(c3)OCCO4)CC2)cc1,-,0,0,0,0[2.33 µM],0
CC(C)[C@H](NC(=O)OCc1ccccc1)C(=O)OCC(=O)N1CCN(c2ccccc2)CC1,-,0,0,0,?,0
O=C1C2Cc3c([nH]c4ccccc34)C(c3ccccc3)N2C(=O)C2Cc3c([nH]c4ccccc34)C(c3ccccc3)N12 (centres undefined),0,-,-,-,-,-
CCCS(=O)(=O)NC(=O)C1(C)CCN(C(=O)c2ccccc2OC(F)(F)F)C1 (centres undefined),-,-,0,-,-,-
O=C(O)c1cnn(-c2nc(-c3ccc(Cl)c(Cl)c3)cs2)c1C(F)(F)F,0,0,27µM,0,?,0
Cc1ccc(C(=O)NCC(c2ccco2)N2CCc3ccccc32)cc1C (centres undefined),-,?,0,0,0[0.501 µM],?
CC1=C(C(=O)Nc2cccc(C(F)(F)F)c2)C(c2ccccn2)n2ncnc2N1 (centres undefined),-,?,-,0,20µM,50µM
CCCC1=C(C(=O)OCC)C(c2cc(Cl)cc(OC)c2OCC(=O)OCC)NC(=O)N1 (centres undefined),0,0,30µM,0,0,0[11.4 µM]
O=c1c2sc3ccccc3c2n(Cc2ccc(F)cc2)c(=O)n1Cc1ccccc1,-,0,-,0,0,0
COc1ccc(CCC(=O)N2c3ccccc3N=C(c3ccc(C(F)(F)F)cc3)C2C(=O)NC(C)C)cc1 (centres undefined),-,-,0,-,-,-
COc1ccc(NC2SC(=O)N(CC(=O)O)C2=O)cc1 (centres undefined),0,0,0,0,40µM,79µM
O=C(COC(=O)c1ccccc1Br)Nc1cc(S(=O)(=O)N2CCOCC2)ccc1N1CCCC1,0,?,0,0,14.1µM,0
C=CCn1c(-c2cccn(Cc3ccccc3)c2=O)n[nH]c1=S,0,0,0,0,40µM,28µM
CC(=O)Nc1ccc(S(=O)(=O)Nc2ccc3c(c2)n(C)c(=O)n3C)c(C)c1,0,50.1µM,0,0,0,0
Cc1cccc(Cc2c(C)nc3nc(SCC(=O)NCc4ccc(F)cc4)nn3c2C)c1,-,0,-,0,0,0
O=C(CN1C(=O)COc2ccccc21)N(Cc1ccccc1)Cc1ccccn1,0,0,0,0,?,0
CC(C)(C)c1cc(CCC(=O)NNC(=S)NC(=O)c2ccccc2)cc(C(C)(C)C)c1O,56.2µM,0,?,0,28.2µM,?
COC(=O)/C=C1\OC(c2ccccc2)c2ccccc21 (centres undefined),-,-,0,-,-,-
N#Cc1c(-c2ccccc2)nc(SCc2nc(N)nc(N3CCCCC3)n2)[nH]c1=O,0,0,2.99µM,?,0[12.7 µM],?
O=C(CSc1ccc(-c2ccccc2)nn1)NC1CCCCC1,0,0,0,0,-,0
Cn1c(-c2ccc(F)cc2)cnc1SCC(=O)N1CCCCC1,0,0,0,0,0,0
COc1ccc(CNc2ccccc2C(=O)NCc2ccccc2)cc1COc1ccc(NC(C)=O)cc1,-,-,-,0,-,?
